The values that follow come from PubChem BioAssay (NCATS).

Experiment [1] in a line: Viability counterscreen for antagonist of constitutive androstane receptor (CAR) against the NCATS DSHEA and TCM libraries (AID 1794837).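 Note: compound exposure lasted 24 h before viability reading; 0% is about no effect.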 In outline: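 HepG2-CYP2B6-hCAR cells (2,500/well) were allowed to attach for 5 h, then exposed to compounds with 48 uM CITCO for 24 h at 37C. Viability was read by CellTiter-Fluor fluorescence after 1 h.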
A short description of experiment [2]: Viability counterscreen for agonist of constitutive androstane receptor (CAR) against the NCATS DSHEA and TCM libraries (AID 1794838). Note: 0% is about no effect. In outline:
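HepG2-CYP2B6-hCAR cells (2,500/well) attached 5 h, then got compounds plus 0.75 uM PK11195 final. After 24 h at 37C, viability read by CellTiter-Fluor fluorescence (Ex/Em 405/540 nm).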

Experiment [3] has as its target Nuclear receptor subfamily 1 group I member 3 (Homo sapiens) (UniProt Q14994). As to the kind of experiment: Primary qHTS for agonist of constitutive androstane receptor (CAR) against the NCATS DSHEA and TCM libraries (AID 1794839).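 Note: HepG2 cells expressing human CAR with a CYP2B6 reporter plus PK11195 antagonist; 0% is about no effect.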 A digest of the protocol:
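HepG2-CYP2B6-hCAR cells (2,500/well) were attached for 5 h, then treated for 24 h at 37 °C with compounds plus 0.75 µM PK11195. Luciferase luminescence (ONE-Glo) was read, with CellTiter-Fluor viability (Ex/Em 405/540 nm).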

Experiment [4] in a line: HepG2 viability counterscreen (readout 2: ATP content) against the NCATS DSHEA and TCM libraries (AID 1794840).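 Note: HepG2 cells exposed to substances for about 24 h; 0% is about no effect.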 In outline: (§1)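 HepG2 cells (1,000 cells/well) attached ~4 h, then treated ~24 h at 37C with substances. Protease activity read by GF-AFC (25 uM final, 30 min, Ex/Em 380/510 nm); ATP content then by CellTiter-Glo luminescence.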
The nature of experiment [5]: HepG2 viability counterscreen (readout 1: protease activity) against the NCATS DSHEA and TCM libraries (AID 1794841).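 Note: cells exposed to compounds for about 24 h before the protease read; 0% is about no effect.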 In outline: as §1
Experiment [6] addresses Cytochrome P450 3A4 (Homo sapiens) (UniProt P08684). As to the kind of experiment: qHTS for inhibitors of CYP3A4 against the NCATS DSHEA and TCM libraries (AID 1919971).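 Note: % is set by controls: 0 for no effect and ±100 for the full control effect; inhibition lowers luminescence from luciferin made by CYP3A4.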 A digest of the protocol:
(§2)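 Read-out is luminescence after P450-Glo detection (30 min, RT). Before that: 15 min compound–enzyme preincubation, then 30-45 min reaction with 1x NADPH regeneration solution, substrate concentration isoform-specific.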

The target of experiment [7] is Cytochrome P450 2D6 (Homo sapiens) (UniProt P10635). The experiment in a line: qHTS for inhibitors of CYP2D6 against the NCATS DSHEA and TCM libraries (AID 1919972). Note: potency is the fitted concentration of half-maximal effect. A digest of the protocol:
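Luminescent P450-Glo read-out of CYP2D6 turnover of a luciferin substrate after NADPH-driven reaction of 30-45 min at room temperature. Compounds were first preincubated 15 min with enzyme at titrated concentrations; quinidine was the intraplate control.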

Experiment [8] deals with Cytochrome P450 2C9 (Homo sapiens) (UniProt P11712). The experiment in a line: qHTS for inhibitors of CYP2C9 against the NCATS DSHEA and TCM libraries (AID 1919973). Note: potency is the fitted concentration of half-maximal effect. A digest of the protocol:
as §2

Experiment [9] in a line: KB-3-1 P-gp reporter qHTS against the NCATS DSHEA and TCM libraries (AID 1919975). Note: 0% is about no effect. A digest of the protocol:
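Parental KB-3-1 human cervical adenocarcinoma cells (500 cells/well, DMEM + 10% FBS) were treated with substances for ~72 h at 37C; viability was read by CellTiter-Glo luminescence.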

The target of experiment [10] is Cytochrome P450 1A2 (Homo sapiens) (UniProt P05177). The experiment in a line: qHTS for inhibitors of CYPIA2 against the NCATS DSHEA and TCM libraries (AID 1919976). Note: potency is the fitted concentration of half-maximal effect. A digest of the protocol:
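CYP1A2 + luciferin substrate, 100 mM KPO4-type buffer; cmpd 15 min RT; 1x NADPH regen, 30-45 min RT dark; detection reagent 30 min RT; luminescence. Minus-enzyme wells as background; furafylline intraplate control.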

Experiment [11] is described as follows: qHTS Counterscreen for compound interference against the NCATS DSHEA and TCM libraries (AID 1919978). Note: % of control where 0% means no effect. The conditions noted are these: firefly luciferase detection reagent interference, luminescence. In outline: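 D-luciferin (1 uM final) or 100 mM potassium phosphate buffer alone was preincubated 15 min at RT with compounds (19.5 nM to 39.8 uM final). Luciferin detection reagent was then added and luminescence read after 30 min at RT.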

Experiment [12] in a line: Dual reporter qHTS for agonist of Pregnane X Receptor (hPXR) against the NCATS DSHEA and TCM libraries: Fluorescence readout (AID 1920058). Note: 0% is about no effect. In outline:
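HepG2 hPXR-Luc, 2000 cells/well, 5 h attach; cpds ~24 h, 37 °C/5% CO2; CellTiter-Fluor 1 h; fluor. Ex/Em 405/540 nm = viability.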

The target in experiment [13] is Nuclear receptor subfamily 1 group I member 2 (Homo sapiens) (UniProt O75469). The experiment in a line: Dual reporter qHTS for agonist of Pregnane X Receptor (hPXR) against the NCATS DSHEA and TCM libraries: Luminescence readout (AID 1920059). Note: 0% is about no effect. A digest of the protocol:
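Luminescent PXR reporter read (ONE-Glo) after a CellTiter-Fluor viability read, following 24 h, 37C treatment of HepG2 cells stably carrying hPXR-Luc.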

Experiment [14] shares this target. The experiment in a line: Dual reporter qHTS for antagonist of Pregnane X Receptor (hPXR) against the NCATS DSHEA and TCM libraries: Luminescence Readout (AID 1920060).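 Note: HepG2 cells carrying hPXR luciferase reporter stimulated with rifampicin at 2 µM; 0% is about no effect.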 In outline:
(§3)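 In antagonist mode, 2 uM rifampicin was added to hPXR-Luc HepG2 cells alongside test substances, incubated 24 h at 37 C; luminescence gave reporter activity, and CellTiter-Fluor fluorescence (405/540 nm) gave viability.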

Experiment [15] can be described thus: Dual reporter qHTS for antagonist of Pregnane X Receptor (hPXR) against the NCATS DSHEA and TCM libraries: Fluorescence Readout (AID 1920061). Note: 0% is about no effect. In outline: as §3
Experiment [16] addresses Mitogen-activated protein kinase 10 (Mus musculus) (UniProt Q61831). As to the kind of experiment: JNK3 AlphaScreen Assay (AID 530; active = well fitted curve in either direction with a large enough effect, not every such curve was filed as active;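 note: kinase came from lysate of stimulated human HepG2 cells; signal reports phosphorylation of biotinylated GST-cJun 1-79 at Ser73 with 10 µM ATP; series mostly up to about 57 µM; % is set by controls: 0 for no effect and ±100 for the full control effect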). In outline: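 Compound titrations were preincubated 15 minutes at room temperature with substrate, antibody and pre-activated JNK3-containing HepG2 lysate. Reactions were started with 10 uM ATP and stopped with EDTA-containing bead buffer for AlphaScreen detection.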

Unmarked numbers belong to inactive results. Records with an inconclusive call do not appear. The source made the active and inactive calls. Unless noted, calls come from the whole dose curve; as a rule, active = well fitted curve in the direction sought with a large enough effect; inconclusive = small, poorly fitted or top-dose-only effect, or another doubt; inactive = no such curve, though single readings can be large; an effect the other way counts as inactive or inconclusive.

Sequence of Cytochrome P450 2D6 (Homo sapiens) (P10635 whole entry, looked up): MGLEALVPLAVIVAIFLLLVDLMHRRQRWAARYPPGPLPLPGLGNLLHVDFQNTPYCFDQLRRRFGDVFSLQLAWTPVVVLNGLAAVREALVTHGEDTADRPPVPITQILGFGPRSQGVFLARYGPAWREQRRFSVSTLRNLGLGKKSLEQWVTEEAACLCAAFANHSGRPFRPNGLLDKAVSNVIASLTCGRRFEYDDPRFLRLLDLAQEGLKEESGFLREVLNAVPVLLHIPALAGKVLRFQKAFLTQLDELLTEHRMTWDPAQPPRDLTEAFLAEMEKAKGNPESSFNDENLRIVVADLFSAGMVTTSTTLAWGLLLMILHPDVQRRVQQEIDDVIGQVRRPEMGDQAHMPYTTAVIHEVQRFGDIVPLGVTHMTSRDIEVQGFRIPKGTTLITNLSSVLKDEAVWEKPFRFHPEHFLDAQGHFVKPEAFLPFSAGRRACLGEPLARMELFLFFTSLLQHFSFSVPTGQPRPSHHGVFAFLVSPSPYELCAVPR
Sequence of Nuclear receptor subfamily 1 group I member 3 (Homo sapiens) (Q14994 whole entry, looked up): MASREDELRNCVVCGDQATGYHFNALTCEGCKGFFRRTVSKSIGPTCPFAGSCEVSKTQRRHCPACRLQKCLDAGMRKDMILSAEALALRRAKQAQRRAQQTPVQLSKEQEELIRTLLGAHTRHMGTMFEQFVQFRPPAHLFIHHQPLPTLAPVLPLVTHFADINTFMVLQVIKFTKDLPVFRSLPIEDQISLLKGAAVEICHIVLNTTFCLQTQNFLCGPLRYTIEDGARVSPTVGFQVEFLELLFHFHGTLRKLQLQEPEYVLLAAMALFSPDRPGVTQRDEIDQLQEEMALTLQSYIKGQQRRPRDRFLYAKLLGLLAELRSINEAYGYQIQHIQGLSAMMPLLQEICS
Sequence of Cytochrome P450 1A2 (Homo sapiens) (P05177 whole entry, looked up): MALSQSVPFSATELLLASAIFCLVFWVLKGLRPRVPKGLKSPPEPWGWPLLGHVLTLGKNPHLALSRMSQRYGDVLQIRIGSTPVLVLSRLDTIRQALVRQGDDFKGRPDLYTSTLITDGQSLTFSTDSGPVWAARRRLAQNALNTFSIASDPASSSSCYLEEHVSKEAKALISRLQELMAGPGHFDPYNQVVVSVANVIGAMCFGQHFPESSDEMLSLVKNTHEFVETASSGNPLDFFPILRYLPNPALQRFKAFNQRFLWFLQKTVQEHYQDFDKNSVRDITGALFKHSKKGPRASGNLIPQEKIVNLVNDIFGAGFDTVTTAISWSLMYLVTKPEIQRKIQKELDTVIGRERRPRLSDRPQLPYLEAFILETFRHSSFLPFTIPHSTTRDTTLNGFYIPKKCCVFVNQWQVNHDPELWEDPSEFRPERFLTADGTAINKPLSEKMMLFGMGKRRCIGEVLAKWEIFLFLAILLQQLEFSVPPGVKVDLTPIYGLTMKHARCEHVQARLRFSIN
Sequence of Nuclear receptor subfamily 1 group I member 2 (Homo sapiens) (O75469 whole entry, looked up): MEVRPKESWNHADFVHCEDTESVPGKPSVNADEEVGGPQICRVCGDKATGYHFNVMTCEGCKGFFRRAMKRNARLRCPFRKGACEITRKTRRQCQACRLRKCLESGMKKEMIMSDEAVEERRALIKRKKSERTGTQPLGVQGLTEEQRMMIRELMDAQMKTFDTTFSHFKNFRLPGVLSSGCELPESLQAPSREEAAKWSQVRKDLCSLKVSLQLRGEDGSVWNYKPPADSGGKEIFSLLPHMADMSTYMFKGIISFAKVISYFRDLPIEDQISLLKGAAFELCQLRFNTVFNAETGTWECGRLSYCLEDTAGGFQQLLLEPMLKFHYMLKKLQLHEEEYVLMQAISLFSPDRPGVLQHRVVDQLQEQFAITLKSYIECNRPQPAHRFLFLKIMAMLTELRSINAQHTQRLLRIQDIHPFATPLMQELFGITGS
Sequence of Cytochrome P450 3A4 (Homo sapiens) (P08684 whole entry, looked up, canonical isoform): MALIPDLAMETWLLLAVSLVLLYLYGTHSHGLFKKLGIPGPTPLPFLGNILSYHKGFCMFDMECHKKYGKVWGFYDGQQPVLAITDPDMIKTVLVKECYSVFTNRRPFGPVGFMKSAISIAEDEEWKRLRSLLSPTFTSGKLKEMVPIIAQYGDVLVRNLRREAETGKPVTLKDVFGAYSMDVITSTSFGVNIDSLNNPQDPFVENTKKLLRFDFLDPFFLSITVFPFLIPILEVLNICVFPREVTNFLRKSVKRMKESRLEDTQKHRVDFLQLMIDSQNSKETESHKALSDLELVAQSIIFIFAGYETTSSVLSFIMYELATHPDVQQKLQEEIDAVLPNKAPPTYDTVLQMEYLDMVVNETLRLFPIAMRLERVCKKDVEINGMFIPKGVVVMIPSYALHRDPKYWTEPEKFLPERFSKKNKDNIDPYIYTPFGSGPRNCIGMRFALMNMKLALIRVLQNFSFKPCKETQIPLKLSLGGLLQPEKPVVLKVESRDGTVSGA
Sequence of Cytochrome P450 2C9 (Homo sapiens) (P11712 whole entry, looked up): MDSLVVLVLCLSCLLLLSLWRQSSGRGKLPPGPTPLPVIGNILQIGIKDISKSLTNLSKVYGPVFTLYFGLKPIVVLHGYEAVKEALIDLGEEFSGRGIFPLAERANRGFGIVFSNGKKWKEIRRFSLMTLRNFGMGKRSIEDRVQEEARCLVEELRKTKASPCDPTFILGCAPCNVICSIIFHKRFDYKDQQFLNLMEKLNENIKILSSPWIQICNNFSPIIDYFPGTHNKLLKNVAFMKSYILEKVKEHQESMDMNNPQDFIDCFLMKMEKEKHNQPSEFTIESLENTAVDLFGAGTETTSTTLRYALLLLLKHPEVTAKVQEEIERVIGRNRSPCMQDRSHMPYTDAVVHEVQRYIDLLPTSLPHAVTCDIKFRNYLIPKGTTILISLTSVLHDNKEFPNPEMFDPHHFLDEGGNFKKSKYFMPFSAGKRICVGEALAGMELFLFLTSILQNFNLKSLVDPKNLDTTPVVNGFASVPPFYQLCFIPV

`Cc1ccc(C(C)C)cc1`: the result in experiment [1], in experiment [2], in experiment [4], in experiment [5], in [9] and in experiment [12] was inactive. Further, the outcome in [14] and in experiment [15] was inactive. For the same compound, the Potency entry in experiment [3], in [6], in experiment [7], in experiment [8], in [10] and in [13] was “inactive” in each case. The max response in experiment [11] was -0.622%.
`CCCCCCCC/C=C/CCCCCCCCCC(=O)O`: the result in [1], in experiment [2], in [4], in [12], in experiment [14] and in [15] was inactive. The Potency result in experiment [3], in experiment [7], in experiment [10] and in experiment [13] was “inactive” throughout. Also, the max response in [11] is -1.3%.
Consider `C=C(C)C(CC=C(C)C)CC12CC(CC=C(C)C)C(C)(C)C(CC=C(C)C)(C(=O)/C(=C(\O)c3ccc(O)c(O)c3)C1=O)C2=O` (centres undefined), for which the compound was called inactive in experiment [1], in [2], in experiment [4], in experiment [5], in experiment [12] and in [14]. Further, in experiment [15], the outcome was inactive. For the same compound, the Potency result in experiment [3] was “inactive”. The Potency in experiment [7] was 28.2 µM (active); in experiment [8] it was 15.8 µM (active). In addition, in experiment [11], the max response is 3.47%.
In the case of `O=C(/C=C/c1ccc(O)c(O)c1)OC1[C@H](O)CC(O)(C(=O)O)C[C@@H]1O` (some centres undefined), the compound was called inactive in [1], in experiment [2], in experiment [5], in experiment [12], in [14] and in experiment [15]. Further, the Potency entry in [3], in experiment [8], in experiment [10] and in experiment [13] was “inactive” each time. In addition, in experiment [11], the max response is -1.19%.
Consider `CCCCC/C=C/C/C=C/CCCCCCCC(=O)O`, for which the call in experiment [4], in experiment [5], in experiment [9], in experiment [12], in experiment [14] and in [15] was inactive. Besides, the Potency in experiment [8] was 12.6 µM (active). The max response in [11] is 0.865%. The Potency result in experiment [13] is “inactive”.
Take `C=C(C)C1CC=C(C)C(O)C1` (centres undefined): the Potency result in experiment [16], in experiment [3], in experiment [6], in experiment [7], in experiment [8] and in experiment [13] was “inactive” each time. Also, the compound was classed as inactive in [1], in [2], in [5], in experiment [9], in [12] and in experiment [14]. Further, the compound was called inactive in [15]. For the same compound, the max response in experiment [11] is 4.01%.
Consider `CCCCCC(=O)O`, for which the compound was classed as inactive in experiment [4], in experiment [5], in [9], in experiment [12], in [14] and in experiment [15]. For the same compound, the Potency result in [7], in experiment [8], in experiment [10] and in experiment [13] was “inactive” throughout. Also, the max response in experiment [11] is -1.64%.
Regarding `Oc1cc(O)c2c(c1)O[C@@H](c1cc(O)c(O)c(O)c1)[C@H](O)C2`, the result in [1], in experiment [2], in experiment [4], in experiment [5], in experiment [9] and in experiment [12] was inactive. Moreover, the result in [14] and in experiment [15] was inactive. The Potency result in experiment [6] and in [7] was “inactive” throughout. Besides, the Potency in [10] is 3.55 µM (active). In experiment [11], the max response is -5.21%.
